This is part of a sample that, as a whole, favours compounds with a hit. Of some 83,000 tested, about 20% had one in any assay.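 Assay: single dose, 48 h. Readout: percent growth (0 = no net growth; negative = cell death). Active: <10.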 A number with no mark means an inactive call. Activity calls are given as the source filed them.

Some test systems named below: T-47D breast; BT-549 breast; MDA-MB-435 melanoma; SW-620 colon; MCF7 breast; HCT-116 colon; HCC-2998 colon; KM12 colon.
Common to all, as to test: NCI-60 one-dose screen, 48 h (100 = growth as untreated, 0 = no growth, -100 = all killed)
Common to all, as to settings: 10 µM unless noted

Regarding `CCOC(=O)C1=C(C(=O)OCC)N(c2cc(OC)c(OC)c(OC)c2)C(N)=C(C#N)C1c1cc(=O)[nH]c2ccccc12` (stereo not given), the growth in the assay with T-47D breast was 95.4%; in the assay with BT-549 breast, 96.5%; in the assay on MDA-MB-435 melanoma it was 96.6%; with SW-620 colon it was 99.2%; in the assay on MCF7 breast, 96%; in the assay with HCT-116 colon, 100%. For the same compound, the growth in the assay with HCC-2998 colon is 108%; in the assay on KM12 colon, 102%.
On to `CCN(CC)CC(=O)Nc1c(C)ccc(N)c1C`, for which the growth in the assay on T-47D breast was 96.6%; in the assay on BT-549 breast, 97.2%; in the assay with MDA-MB-435 melanoma it was 99.8%; in the assay with SW-620 colon, 104%; in the assay with MCF7 breast it was 92.4%; in the assay on HCT-116 colon it was 84%. Also, the growth is 96.8% in the assay on HCC-2998 colon and 114% with KM12 colon.
As for `COc1ccc(CC2c3cc(OC)c(OC)cc3CC[N+]2(C)CCC(=O)OCCCCCOC(=O)CC[N+]2(C)CCc3cc(OC)c(OC)cc3C2Cc2ccc(OC)c(OC)c2)cc1OC` (stereo not given), the growth was 94.5% with T-47D breast; 103% in the assay on BT-549 breast; 96.7% in the assay with MDA-MB-435 melanoma; 100% with SW-620 colon; 85.2% in the assay on MCF7 breast; 88.5% in the assay on HCT-116 colon. For the same compound, the growth was 105% with HCC-2998 colon and 101% with KM12 colon.
In the case of `CCCNCCC(C)=O`, the growth in the assay on T-47D breast was 98.7%; in the assay with BT-549 breast, 106%; in the assay with MDA-MB-435 melanoma, 94.7%; with SW-620 colon, 97.6%; in the assay on MCF7 breast it was 106%; with HCT-116 colon, 109%. The values for the growth in the assay with HCC-2998 colon and in the assay with KM12 colon were 99.6% and 112%, respectively.
Regarding `C=C1C(=O)O[C@H]2[C@H]1CC/C(COC(=O)NCc1ccc(Cn3c(=O)sn(CCCl)c3=O)cc1)=C\CC[C@@]1(C)O[C@@H]21`, the growth was 3.07% (active) in the assay with T-47D breast; 59.4% in the assay with BT-549 breast; 79.4% with MDA-MB-435 melanoma; -20.3% (active) with SW-620 colon; 31.7% in the assay with MCF7 breast; -61.7% (active) in the assay with HCT-116 colon. Further, the growth in the assay with HCC-2998 colon was 120%; in the assay with KM12 colon it was 95.2%.
On to `CN1C(=O)N(C)C2C1NN=c1s/c(=C\c3ccc(Br)cc3)c(=O)n12` (stereo not given), for which the growth was 28.7% with T-47D breast; 50.8% with BT-549 breast; -50.4% (active) in the assay with MDA-MB-435 melanoma; 20% in the assay with SW-620 colon; 13.4% with MCF7 breast; 25% with HCT-116 colon. Also, the growth in the assay on HCC-2998 colon is 53%; in the assay with KM12 colon, 23.3%.
`O=C(CC(=O)c1ccccc1F)Nc1ccc([N+](=O)[O-])cc1`: the growth with T-47D breast was 82.5%; in the assay on BT-549 breast, 89.7%; with MDA-MB-435 melanoma, 88.3%; in the assay with SW-620 colon it was 109%; in the assay with MCF7 breast, 81.3%; with HCT-116 colon it was 90.5%. Moreover, the values for the growth in the assay with HCC-2998 colon and with KM12 colon were 103% and 99.8%, respectively.
Regarding `CCOc1cc(/C=N\NC(=O)C[N+](C)(C)C)ccc1O`, the growth is 94.1% in the assay with T-47D breast; 117% in the assay on BT-549 breast; 109% in the assay with MDA-MB-435 melanoma; 110% in the assay on SW-620 colon; 105% in the assay with MCF7 breast; 111% in the assay with HCT-116 colon. Moreover, the growth was 104% in the assay with HCC-2998 colon and 109% with KM12 colon.
Turning to `CC(=O)Oc1ccccc1C(=O)Nc1ncc([N+](=O)[O-])s1`, the growth with T-47D breast is 61.7%; in the assay with BT-549 breast, -29.4% (active); with MDA-MB-435 melanoma, 24.2%; in the assay on SW-620 colon, 26.7%; in the assay with MCF7 breast it was 49.7%; in the assay on HCT-116 colon, 3.62% (active). The growth is 23.3% with HCC-2998 colon and 24.7% in the assay on KM12 colon.
On to `CC1(C)OC2OC3C(CN)OC(c4ccccc4)OC3C2O1` (stereo not given), for which the growth in the assay on T-47D breast was 92.6%; with BT-549 breast it was 103%; with MDA-MB-435 melanoma, 110%; in the assay on SW-620 colon, 122%; in the assay on MCF7 breast, 103%; in the assay on HCT-116 colon, 101%. In addition, the growth in the assay on HCC-2998 colon is 94.9%; in the assay with KM12 colon, 104%.
For the compound `O=C(Nc1cccc(Cl)c1)Nc1ccccc1Cl`, the growth was 81.5% with T-47D breast; 99.2% in the assay with BT-549 breast; 92.2% in the assay with MDA-MB-435 melanoma; 89.5% with SW-620 colon; 77.8% with MCF7 breast; 90% with HCT-116 colon. Besides, the growth was 99.8% in the assay on HCC-2998 colon and 89.9% with KM12 colon.
For `COc1ccc(-n2c(COc3ccc(F)cc3)n[nH]c2=S)cc1`, the growth with T-47D breast is 101%; with BT-549 breast it was 181%; in the assay on MDA-MB-435 melanoma, 105%; with SW-620 colon, 104%; with MCF7 breast, 107%; in the assay on HCT-116 colon, 101%. The growth was 113% in the assay with HCC-2998 colon and 110% with KM12 colon.
With `O=c1oc2ccccc2cc1-c1cc(-c2ccc(-c3cc(-c4cc5ccccc5oc4=O)nc(-c4cc5ccccc5oc4=O)c3)cc2)cc(-c2cc3ccccc3oc2=O)n1`, the growth in the assay with T-47D breast is 91.1%; with BT-549 breast, 106%; in the assay with MDA-MB-435 melanoma it was 114%; in the assay on SW-620 colon it was 110%; with MCF7 breast it was 68.6%; in the assay with HCT-116 colon, 97%. Moreover, the growth is 110% with HCC-2998 colon and 103% in the assay with KM12 colon.
As for `C=C1C(=O)O[C@H]2[C@H]1CC/C(COC(=O)NCc1c[nH]c3ccc(OC)cc13)=C\CC[C@@]1(C)O[C@@H]21`, the growth in the assay with T-47D breast is -52% (active); in the assay on BT-549 breast it was -24% (active); in the assay on MDA-MB-435 melanoma, 22.3%; in the assay with SW-620 colon, -57.6% (active); in the assay with MCF7 breast, 5.33% (active); in the assay with HCT-116 colon, -79.4% (active). Also, the growth was 45.1% in the assay on HCC-2998 colon and 51.3% in the assay on KM12 colon.
Consider `OCCN(CCO)c1ccc2ccccc2c1`, for which the growth in the assay with T-47D breast was 96.6%; in the assay on BT-549 breast, 101%; in the assay with MDA-MB-435 melanoma, 104%; in the assay with SW-620 colon, 105%; with MCF7 breast, 93.3%; in the assay on HCT-116 colon it was 89.3%. Further, the growth with HCC-2998 colon was 108%; in the assay with KM12 colon, 99.9%.

The values above are taken from PubChem BioAssay (NCI).
